The results in this text go back to PubChem BioAssay (Tox21).

Experiment [1] is described as follows: qHTS assay to identify small molecule agonists of the estrogen receptor alpha (ER-alpha) signaling pathway in the presence of an antagonist - cell viability counter screen (AID 1259386).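 Also: series mostly up to about 92 µM; cells exposed to compounds for 22 h at 37 °C before the viability read; nearly all actives have a fitted effect of over 30% in size.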 The method, boiled down:
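Viability counter screen using VM7Luc4E2 (full-length ER-alpha, four ERE-luciferase). The cells were treated with compounds alongside ICI-182,780 10.0nM for 22hr, and live-cell protease fluorescence was quantified with CellTiter-Fluor.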
On the technique in general: qHTS replaces the single test concentration by a dilution series.

The target of experiment [2] is Progesterone receptor (Homo sapiens) (UniProt P06401). Briefly: qHTS assay to identify small molecule agonists of the progesterone receptor (PR) signaling pathway (AID 1346784; calls by dose curve; also: nearly all actives have a fitted effect of over 30% in size; also: potency is read from the fitted curve at half-maximal effect). In short, it runs like this: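 Compounds were tested for PR agonism in HEK 293T cells bearing a beta-lactamase gene under UAS control. Treatment lasted 16 hr at 37C; signal came from fluorescence of a FRET substrate.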
Progesterone receptor (Homo sapiens), sequence (P06401 whole entry, looked up): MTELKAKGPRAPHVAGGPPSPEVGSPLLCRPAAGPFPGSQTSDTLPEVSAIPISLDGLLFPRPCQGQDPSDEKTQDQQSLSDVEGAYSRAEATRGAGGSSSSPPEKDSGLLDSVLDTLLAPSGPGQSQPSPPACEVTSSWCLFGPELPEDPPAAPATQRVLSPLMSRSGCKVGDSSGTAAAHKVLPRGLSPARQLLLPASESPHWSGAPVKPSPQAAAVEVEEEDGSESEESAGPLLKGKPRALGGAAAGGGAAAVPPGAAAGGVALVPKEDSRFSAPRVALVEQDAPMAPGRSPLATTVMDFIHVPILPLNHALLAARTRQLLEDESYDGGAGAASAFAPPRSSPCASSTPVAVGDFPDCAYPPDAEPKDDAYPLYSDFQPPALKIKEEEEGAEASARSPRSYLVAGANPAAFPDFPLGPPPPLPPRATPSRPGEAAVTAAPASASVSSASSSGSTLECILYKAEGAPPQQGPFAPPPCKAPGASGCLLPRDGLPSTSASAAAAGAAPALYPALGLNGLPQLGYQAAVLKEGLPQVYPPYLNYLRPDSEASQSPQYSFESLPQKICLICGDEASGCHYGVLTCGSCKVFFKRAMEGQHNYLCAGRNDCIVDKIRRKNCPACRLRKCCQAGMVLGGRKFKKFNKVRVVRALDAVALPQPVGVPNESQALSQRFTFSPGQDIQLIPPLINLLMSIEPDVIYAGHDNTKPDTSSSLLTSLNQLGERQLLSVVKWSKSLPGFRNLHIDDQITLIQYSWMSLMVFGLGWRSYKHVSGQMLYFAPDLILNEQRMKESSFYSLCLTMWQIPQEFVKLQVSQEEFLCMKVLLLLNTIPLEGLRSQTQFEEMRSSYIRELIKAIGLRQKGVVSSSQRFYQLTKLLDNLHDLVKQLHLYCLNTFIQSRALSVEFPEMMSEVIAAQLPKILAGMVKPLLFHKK

The nature of experiment [3]: qHTS assay to identify small molecule antagonists of the TGF-beta/Smad signaling pathway - cell viability counter screen (AID 1346824). Also: nearly all actives have a fitted effect of over 50% in size. In short, it runs like this:
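SBE-bla HEK 293T cells, incubated overnight, then compound plus 0.25 ng/mL TGF-beta1 (stock added) for 5 hr at 37 C. Viability was read in the same wells by CellTiter-Glo luminescence after 30 min at room temperature.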

Experiment [4] can be described thus: qHTS assay to identify small molecule agonists of the TGF-beta/Smad signaling pathway - cell viability counter screen (AID 1346829). Also: top concentration of the series differs between compounds; nearly all actives have a fitted effect of over 45% in size. In short, it runs like this: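 SBE-bla HEK 293T cells plated overnight, compound exposure 5 hr at 37 C. Viability read in the same wells by CellTiter-Glo luminescence after 30 min at room temperature, following the beta-lactamase read.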

A short description of experiment [5]: qHTS assay to identify small molecule agonists of the TGF-beta/Smad signaling pathway (AID 1346859; active = well fitted activation curve with a large enough effect in the signal ratio in the repeat runs, not every such curve was filed as active; the % refers to the signal ratio; also: series mostly up to about 77 µM). The method, boiled down: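 Each well held 4,000 SBE-bla HEK 293T cells incubated overnight before compound addition; 5 hr later the cleavable FRET substrate went on for 2 hr at room temperature, and fluorescence was read at two emissions.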
A short description of experiment [6]: Human pregnane X receptor (PXR) small molecule agonists, qHTS cell viability counter screen (AID 1346977). Also: nearly all actives have a fitted effect of over 50% in size. Also: potency is read from the fitted curve at half-maximal effect. In short, it runs like this:
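Tox21 qHTS format; PXR-Luc HepG2, 2,000/well, charcoal-stripped FBS 5%. Cpd exposure 24hr. Read: CellTiter-Fluor fluorescence, multiplexed with luciferase.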

The nature of experiment [7]: Caspase-3/7 induction in HepG2 cells by small molecules, qHTS assay (AID 1346978). Also: nearly all actives have a fitted effect of over 15% in size. In short, it runs like this:
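Wild-type HepG2 cells, 2,000/well, settled 5 hr at 37 C and 5% CO2, then compound-treated for 17 hr; caspase-3/7 activity read by luminescent Caspase-Glo 3/7 after 30 min at room temperature.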

The nature of experiment [8]: Caspase-3/7 induction in CHO-K1 cells by small molecules, qHTS assay (AID 1346980). Also: nearly all actives have a fitted effect of over 15% in size. In short, it runs like this:
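Wild-type CHO-K1 cells exposed to compounds for 17hr at 37 C, 5% CO2. Caspase-3/7 activity then measured by Caspase-Glo 3/7 luminescence after 30min at room temperature.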

Experiment [9] is described as follows: Caspase-3/7 induction in HepG2 cells by small molecules, qHTS cell viability counter screen (AID 1346981). Also: nearly all actives have a fitted effect of over 30% in size. Also: potency is read from the fitted curve at half-maximal effect. The method, boiled down: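 Viability determined by CellTiter-Fluor fluorescence in HepG2 wells also used for the luminescent Caspase-Glo 3/7 read. Compounds were present for 16 hr at 37 C, 5% CO2 before reagent addition.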
The target of experiment [10] is Nuclear receptor subfamily 1 group I member 2 (Homo sapiens) (UniProt O75469). Briefly: CYP3A4 induction through human pregnane X receptor (PXR) by small molecules, qHTS assay (AID 1346984). Also: nearly all actives have a fitted effect of over 40% in size. The method, boiled down: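 Readings come from a luciferase reporter: DPX-2 cells, which are HepG2 cotransfected with PXR and a CYP3A4-promoter construct, were exposed to test compounds for 24 h at 37C before One-Glo detection.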
Nuclear receptor subfamily 1 group I member 2 (Homo sapiens), sequence (O75469 whole entry, looked up): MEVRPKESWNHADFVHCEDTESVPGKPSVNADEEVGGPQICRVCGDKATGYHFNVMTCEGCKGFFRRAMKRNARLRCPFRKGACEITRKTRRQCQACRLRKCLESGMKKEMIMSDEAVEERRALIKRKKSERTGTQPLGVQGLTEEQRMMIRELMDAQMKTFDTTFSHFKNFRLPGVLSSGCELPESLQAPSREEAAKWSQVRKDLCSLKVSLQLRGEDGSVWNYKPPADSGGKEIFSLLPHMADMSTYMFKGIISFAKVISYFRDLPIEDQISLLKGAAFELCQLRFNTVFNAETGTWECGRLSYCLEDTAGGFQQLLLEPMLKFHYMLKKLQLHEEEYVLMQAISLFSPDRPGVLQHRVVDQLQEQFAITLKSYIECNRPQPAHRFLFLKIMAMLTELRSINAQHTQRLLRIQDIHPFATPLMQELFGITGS

The target is the same in experiment [11]. Nature of the experiment: Human pregnane X receptor (PXR) activation by small molecules, qHTS assay (AID 1346985). Also: nearly all actives have a fitted effect of over 40% in size. The method, boiled down: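 DPX-2 cells (HepG2 co-transfected with a PXR response element and a CYP3A4-promoter luciferase construct) were seeded at 2,000 per well, rested 5 hr at 37C, then exposed to DMSO-dissolved compounds for 24 hr. Activation was read as luciferase luminescence.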

The target in experiment [12] is Cytochrome P450 2D6 (Homo sapiens) (UniProt P10635). Briefly: Cytochrome P450 Family 2 Subfamily D Member 6 (CYP2D6) small molecule antagonists: luciferase reporter qHTS assay (AID 1671196). Also: nearly all actives have a fitted effect of over 50% in size. Also: potency is read from the fitted curve at half-maximal effect. In short, it runs like this: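 Each well received CYP2D6 with its proluciferin substrate and chemical, sat 10 min, then got NADPH regeneration solution for 1 h at room temperature. Luminescence in RLU served as the activity measure.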
Cytochrome P450 2D6 (Homo sapiens), sequence (P10635 whole entry, looked up): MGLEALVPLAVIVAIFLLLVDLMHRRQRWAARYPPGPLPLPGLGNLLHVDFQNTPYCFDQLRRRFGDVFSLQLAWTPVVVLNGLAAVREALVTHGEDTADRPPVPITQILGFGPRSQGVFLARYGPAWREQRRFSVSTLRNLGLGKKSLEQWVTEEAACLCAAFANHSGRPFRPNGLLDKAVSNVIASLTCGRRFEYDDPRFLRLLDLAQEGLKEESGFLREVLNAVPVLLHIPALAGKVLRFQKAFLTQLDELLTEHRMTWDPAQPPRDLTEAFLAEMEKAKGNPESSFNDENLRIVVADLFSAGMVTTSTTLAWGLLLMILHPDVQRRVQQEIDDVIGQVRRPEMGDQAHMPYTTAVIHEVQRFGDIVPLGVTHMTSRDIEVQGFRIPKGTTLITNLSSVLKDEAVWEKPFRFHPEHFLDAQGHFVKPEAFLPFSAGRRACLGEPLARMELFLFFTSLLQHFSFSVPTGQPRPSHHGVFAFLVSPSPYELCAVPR
On the technique in general: In a reporter assay the amount or activity of a reporter protein is the signal.

Experiment [13] deals with Thyrotropin-releasing hormone receptor (Homo sapiens) (UniProt P34981). Briefly: qHTS assay to identify small molecule antagonists of the thyrotropin-releasing hormone receptor (TRHR) signaling pathway (AID 1346877; active = well fitted inhibition curve with a large enough effect in the repeat runs, not every such curve was filed as active; also: series mostly up to about 51 µM). The method, boiled down:
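Following an 18 h incubation at 37 °C and a 2 h calcium dye load, TRHR-HEK293 cells were exposed to compound (5 min, room temperature) and challenged with TRH, 1 nM final.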

The target is the same in experiment [14]. Briefly: qHTS assay to identify small molecule agonists of the thyrotropin-releasing hormone receptor (TRHR) signaling pathway (AID 1346891; calls by dose curve; also: series mostly up to about 58 µM). The method, boiled down: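 Screening of agonists relied on calcium signalling in HEK293 cells expressing human TRHR: dye loading 2 h at 37 °C preceded compound addition and a 3-min fluorescence time course.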
Experiment [15] can be described thus: Caspase-3/7 induction in CHO-K1 cells by small molecules, qHTS cell viability counter screen (AID 1346979). Also: nearly all actives have a fitted effect of over 35% in size. Also: potency is read from the fitted curve at half-maximal effect. In short, it runs like this:
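CellTiter-Fluor viability check, qHTS format: wild-type CHO-K1, 16hr compound treatment, 1hr reagent incubation, fluorescence read.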

The target in experiment [16] is Nuclear receptor subfamily 1 group I member 2 (Rattus norvegicus) (UniProt Q9R1A7). Nature of the experiment: Rat pregnane X receptor (rPXR) activation by small molecules, qHTS assay (AID 1346983). Also: nearly all actives have a fitted effect of over 20% in size. The conditions noted are these: rPXR luciferase reporter cells, One-Glo luminescence, 24 h; stronger effect = higher value. In short, it runs like this:
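Cell-based rPXR activation assay: rPXR cells, 2,000 per well, rested 5hr at 37 C, then exposed to compounds in DMSO for 24 hr at 37 C. Luciferase activity read by One-Glo luminescence after 30 min at room temperature.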

Experiment [17] concerns the target Nuclear receptor subfamily 1 group I member 2 (Homo sapiens) (UniProt O75469). Nature of the experiment: Human pregnane X receptor (PXR) small molecule agonists, qHTS assay (AID 1346982). Also: nearly all actives have a fitted effect of over 35% in size. Also: potency is read from the fitted curve at half-maximal effect. The method, boiled down: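 Compound-induced hPXR transactivation of a CYP3A4 luciferase reporter was scored in HepG2 PXR-Luc cells over 24 hr at 37 C, 5% CO2, by luminescence.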

A short description of experiment [18]: qHTS assay to identify small molecule antagonists of the progesterone receptor (PR) signaling pathway - cell viability counter screen (AID 1346798). Also: nearly all actives have a fitted effect of over 50% in size. Also: potency is read from the fitted curve at half-maximal effect. The method, boiled down:
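Following a 4 hr attachment, PR-UAS-bla HEK293T cells in charcoal-stripped FBS medium were exposed to compounds with R5020 for 16 hr; CellTiter-Glo was added and luminescence read after 30 min at room temperature.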

Experiment [19] in a line: qHTS assay to identify small molecule agonists of the progesterone receptor (PR) signaling pathway - cell viability counter screen (AID 1346799; calls by dose curve; also: nearly all actives have a fitted effect of over 45% in size). In short, it runs like this: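 Here, 3,000 PR-UAS-bla HEK293T cells per well were treated with compounds for 16 hr after a 6 hr preincubation at 37C and 5% CO2; cell viability is the CellTiter-Glo luminescence signal.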

Values joined by “and” are separate entries in the source; they are usually repeats but may differ in a detail not shown here. Equal values may be shown once. Inconclusive results are not listed. Some structures have more than one record in an assay (separate samples or runs), and their calls can disagree. Active and inactive are the calls of the source. Unless noted, calls follow the shape of the dose curve; as a rule, active = well fitted curve in the direction sought with a large enough effect in the repeat runs; inconclusive = weak or mixed curves; inactive = no such curve, though single readings can be large; an effect the other way counts as inactive or inconclusive.
% is scaled to controls: 0 for no effect and ±100 for the full control effect.

Thyrotropin-releasing hormone receptor (Homo sapiens), sequence (P34981 whole entry, looked up): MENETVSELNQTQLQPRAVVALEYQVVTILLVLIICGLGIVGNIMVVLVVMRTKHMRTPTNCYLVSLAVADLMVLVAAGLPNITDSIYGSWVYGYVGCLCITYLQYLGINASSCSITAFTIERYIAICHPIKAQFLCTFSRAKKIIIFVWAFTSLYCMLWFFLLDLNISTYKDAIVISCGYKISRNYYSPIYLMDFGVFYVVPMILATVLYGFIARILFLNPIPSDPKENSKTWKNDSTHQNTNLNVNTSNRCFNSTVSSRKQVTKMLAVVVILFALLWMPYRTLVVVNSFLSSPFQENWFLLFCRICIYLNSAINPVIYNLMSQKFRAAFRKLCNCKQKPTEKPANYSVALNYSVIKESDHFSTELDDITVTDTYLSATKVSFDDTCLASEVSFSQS
Nuclear receptor subfamily 1 group I member 2 (Rattus norvegicus), sequence (Q9R1A7 whole entry, looked up): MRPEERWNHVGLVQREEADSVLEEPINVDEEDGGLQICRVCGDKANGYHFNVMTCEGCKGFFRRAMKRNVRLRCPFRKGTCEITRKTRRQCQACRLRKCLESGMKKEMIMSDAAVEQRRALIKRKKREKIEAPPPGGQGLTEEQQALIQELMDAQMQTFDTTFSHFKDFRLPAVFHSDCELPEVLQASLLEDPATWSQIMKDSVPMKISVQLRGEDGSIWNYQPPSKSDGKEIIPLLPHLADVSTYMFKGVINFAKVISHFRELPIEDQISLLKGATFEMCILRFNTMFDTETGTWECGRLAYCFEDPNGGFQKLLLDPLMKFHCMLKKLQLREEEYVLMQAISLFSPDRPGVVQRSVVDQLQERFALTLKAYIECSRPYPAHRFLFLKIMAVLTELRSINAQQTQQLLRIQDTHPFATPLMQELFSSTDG

As to `C#C[C@]1(O)CC[C@H]2[C@@H]3[C@H](C)CC4=C(CCC(=O)C4)[C@H]3CC[C@@]21C`, the Potency entry in experiment [1], in [3], in [4], in [5], in experiment [6] and in [7] was “inactive” in each case. The Potency entry in [8], in [9], in experiment [10], in experiment [11] and in [12] was “inactive” in each case. The Potency in experiment [2] is 0.0188 µM (active).
`COc1c(C)c2c(c(O)c1C/C=C(\C)CCC(=O)OCCN1CCOCC1)C(=O)OC2`: the Potency result in [1], in experiment [2], in [4], in experiment [5], in experiment [13] and in experiment [6] was “inactive” in each case. Moreover, the Potency entry in experiment [7], in experiment [8], in [10], in experiment [11] and in experiment [12] was “inactive” each time. The compound was classed as inactive in experiment [14]. For the same compound, in experiment [15], the Potency is 0.841 µM (active). For the same compound, the max activation in experiment [16] was -3.72% (inactive).
Consider `COc1ccc(-c2coc3cc(O)ccc3c2=O)cc1`, for which the Potency entry in experiment [1], in [2], in [4], in experiment [5], in [13] and in experiment [6] was “inactive” throughout. Also, the Potency result in experiment [7] and in [15] was “inactive” each time. For the same compound, in experiment [14], the call was inactive. The Potency in [17] is 1.37 µM (active).
On to `CCCNCCC`, for which the Potency entry in [1], in experiment [2], in experiment [18], in experiment [4], in experiment [5] and in experiment [13] was “inactive” each time. Besides, the Potency entry in [6], in [7], in experiment [15], in [8], in [9] and in [17] was “inactive” in each case. Moreover, the compound was classed as inactive in experiment [14].
As to `CN1CCC[C@@H]1CCO[C@](C)(c1ccccc1)c1ccc(Cl)cc1`, the Potency result in [1], in experiment [2], in experiment [4], in [5], in experiment [13] and in experiment [8] was “inactive” in each case. Moreover, the Potency is 21.1 µM (active) in experiment [18], 21.1 µM (active) in experiment [6] and 26.6 µM (active) in experiment [15]. Also, the compound was called inactive in experiment [14]. In addition, in experiment [16], the max activation is 6.7% (inactive).
As for `CN(C)Cc1cc(C(C)(C)C)c(O)c(C(C)(C)C)c1`, the Potency result in experiment [1], in [2], in [3], in [5], in experiment [6] and in experiment [7] was “inactive” in each case. Further, the Potency result in experiment [15], in experiment [8] and in experiment [9] was “inactive” throughout.
On to `Cc1c2ccccc2c(C)c2c1ccc1ccccc12`, for which the Potency entry in experiment [1], in experiment [2], in experiment [3], in experiment [13], in [7] and in [12] was “inactive” throughout. Besides, the Potency in experiment [18] was 27 µM (active) and 30.6 µM (active); in experiment [6] it was 61.1 µM (active); in experiment [15], 61.1 µM (active); in experiment [9] it was “inactive and 61.1 µM (active)”; in experiment [17] it was 30.3 µM (active) and 17.2 µM (active). In addition, the outcome in experiment [14] was inactive.
As to `CCOC(=O)c1ccc(C2CCC(NC[C@H](O)COc3ccc(O)c(NS(C)(=O)=O)c3)CC2)cc1` (stereo partly specified), the Potency entry in experiment [1], in [2], in [19], in experiment [3] and in experiment [17] was “inactive” in each case. Also, the Potency in [6] is 56.4 µM (active); in experiment [12], 58.4 µM (active).
`S=C([S-])NCCNC(=S)[S-].S=C([S-])NCCNC(=S)[S-].[Mn+2].[Zn+2]`: the Potency result in [1], in [2], in [3], in [4], in experiment [5] and in [6] was “inactive” in each case. The Potency result in experiment [7] is “inactive”. Moreover, the Potency in experiment [17] was 5.31 µM (active).
